Consider 34 compounds from PubChem BioAssay (EPA / NIEHS).

Results filed as inconclusive are left out. Active and inactive are the calls of the source. The calls were made as follows: active = hit-call score of the fitted dose curve at least 0.9, where 1 is the maximum; inconclusive = response in the unintended direction; inactive = score below 0.9.

The experiment can be described thus: ACEA_ER_AUC_viability: ACEA Biosciences xCELLigence Real-Time Cell Analysis on Estrogen Receptor Agonism for Viability (AID 2283782).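 Also: continuous compound exposure with impedance area under curve over 80 h; hit means loss of impedance signal meaning reduced cell growth or viability.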 In a few lines:
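T-47D; phenol red-free RPMI1640 + 10% CS-FBS; 8 conc., 1:4 serial, max 100 uM final, ≤0.5% DMSO; n = 2; continuous exposure; impedance monitored to 80 h post-dose; AUC vs DMSO.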
In the case of `CCOC(=O)c1ccc(C)cc1`, the call was inactive.

On to `CC1(C)[C@@H]2CC[C@@]1(C)C(=O)C2`, for which the compound was called inactive.

`Nc1cccc(N)n1`: the outcome was inactive.

As a reminder, the AC50 is the concentration giving half of the maximal activity seen. Regarding `CCCCC(CC)COC(=O)/C=C/c1ccc(OC)cc1` (centres undefined), the AC50 was 40.1 µM (active).

On to `CCOC(=O)[C@H](O)[C@@H](O)C(=O)OCC`, for which the AC50 is 50 µM (active).

Turning to `CCN(CC)c1cccc(C)c1`, the AC50 was 27.9 µM (active).

For the compound `CC(C)=NNC(N)=S`, the concentration at half-maximal activity (AC50) was 82.4 µM (active).

Take `CC(C)(c1ccccc1)c1ccc(Nc2ccc(C(C)(C)c3ccccc3)cc2)cc1`: the result was inactive.

In the case of `CCCC(CC)c1ccccc1` (centres undefined), the compound was called inactive.

With `c1ccc2cnccc2c1`, the call was inactive.

On to `CCCCCCCCC(CO)CCCCCC` (centres undefined), for which the AC50 was 33.9 µM (active).

For `CC(C)c1ccc2ncccc2c1`, the outcome was inactive.

Take `[Cl][Sc]([Cl])[Cl]`: the compound was called inactive.

With `CC(C)CO`, the call was inactive.

In the case of `CCCCCCCCCCCC(=O)OCC`, the compound was called inactive.

Turning to `C=CC(=O)O[C@H]1C[C@@H]2CC[C@@]1(C)C2(C)C`, the result was inactive.

Take `CC(=O)CCC1=C(C)CCCC1(C)C`: the AC50 is 81.5 µM (active).

As for `Cc1cccc(C(C)(C)C)c1O`, the result was inactive.

`CCC(=O)C1CC(C(C)C)CC=C1C` (centres undefined): the compound was called inactive.

With `CCCCCCO`, the outcome was inactive.

Consider `CC1(C)CC(O)CC(C)(C)N1[O]`, for which the outcome was inactive.

For `CC(C)(O)Cc1ccccc1`, the AC50 is 27.5 µM (active).

Take `C/C=C/C=C/CCCCCCCO`: the concentration at half-maximal activity (AC50) is 79.4 µM (active).

As for `CCCC=C(C=O)CC`, the compound was classed as inactive.

In the case of `Cn1ccnc1`, the compound was classed as inactive.

Take `c1ccc(Nc2cccc3ccccc23)cc1`: the concentration at half-maximal activity (AC50) is 81.4 µM (active).

With `C1CCSC1`, the call was inactive.

For the compound `O=S(=O)(O)c1ccc(Nc2nc(Nc3ccc(C=Cc4ccc(Nc5nc(Nc6ccc(S(=O)(=O)O)cc6)nc(N(CCO)CCO)n5)cc4S(=O)(=O)O)c(S(=O)(=O)O)c3)nc(N(CCO)CCO)n2)cc1`, the outcome was inactive.

As for `O=C(Oc1ccccc1)c1ccccc1C(=O)Oc1ccccc1`, the concentration at half-maximal activity (AC50) is 86.1 µM (active).

On to `Cc1c[nH]c(=O)[nH]c1=O`, for which the AC50 is 68.6 µM (active).

`C=CC(C)(CCC=C(C)C)OC(=O)C=Cc1ccccc1` (centres undefined): the AC50 was 83.6 µM (active).

As for `C=CC(=O)OCCCCCCCCCC`, the result was inactive.

In the case of `CCCCCCCCCCCC(C)=O`, the AC50 was 66.7 µM (active).

For the compound `CCC(C)C(=O)OC` (centres undefined), the call was inactive.
